Bioassay records from PubChem BioAssay.
Shown are actives, neighbours in structure and some others; about 2.4% of the full set was active somewhere.
M1 PAM = human M1 muscarinic receptor positive allosteric modulators, primary screen, CHO-K1 cells, Fluo-8 calcium fluorescence, 1536-well | 360,000 compounds, 0.088% hits | activation, % at 3 µM | CHO-K1 hM1, ACh EC20; 0% = ACh EC20, 100% = maximal ACh; in the data active means activation above about 19%, passing the limit was not always enough
Target sequence (P11229 whole entry, looked up): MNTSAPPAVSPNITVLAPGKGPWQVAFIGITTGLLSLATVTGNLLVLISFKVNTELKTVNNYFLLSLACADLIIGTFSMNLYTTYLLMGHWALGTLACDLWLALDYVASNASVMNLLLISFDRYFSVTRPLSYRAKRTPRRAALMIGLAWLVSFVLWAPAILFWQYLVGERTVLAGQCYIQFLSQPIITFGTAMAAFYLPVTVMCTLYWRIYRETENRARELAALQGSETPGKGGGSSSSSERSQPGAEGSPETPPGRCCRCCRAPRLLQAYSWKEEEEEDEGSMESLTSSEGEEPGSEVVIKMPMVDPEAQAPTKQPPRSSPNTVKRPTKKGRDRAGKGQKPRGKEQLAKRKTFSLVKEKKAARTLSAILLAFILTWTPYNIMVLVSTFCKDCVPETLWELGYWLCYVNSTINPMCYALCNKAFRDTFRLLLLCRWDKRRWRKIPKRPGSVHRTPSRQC
M1 PAM parental = nonselective calcium activators in parental CHO-K1 cells, primary screen, counter-screen for M1 PAM project, cell-based, Fluo-8 calcium fluorescence, full deck, 1536-well. 360,000 compounds, 0.02% hits. ATP EC20; 0% at ATP EC20, 100% at ATP max. activation, % at 3 µM. AID 602247, 2012;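 active means activation above the run cutoff, the mean activation of all test compounds plus 3 SD, cut at about 40% in these data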;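 further: peak over basal fluorescence ratio in a 140 s read after ATP addition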
M1 ag parental = counter-screen for M1 agonists: effect in parental CHO-K1 cells. 360,000 compounds, 0.48% hits. Fluo-8 calcium fluorescence; scaled to maximal ATP response, vehicle zero. activation, % at 3 µM. AID 602248, 2012; in the data active means activation above about 15%;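 further: untransfected CHO-K1 host cells lacking M1 receptor as counterscreen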
CHO-K1 Ca antag = counter-screen for M1 antagonists: effect in parental CHO-K1 cells; ATP-induced calcium, Fluo-8 fluorescence; 360,000 compounds, 0.6% hits; inhibition, % at 3 µM;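 active means inhibition above a per-plate cutoff, the plate's mean sample inhibition plus 3 SD, cut at about 24% in these data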;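 further: 0% = DMSO plus EC80 ATP and 100% = DMSO alone without ATP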
M1 antag = human M1 muscarinic receptor antagonists, primary screen, CHO-K1 cells, Fluo-8 calcium fluorescence, 1536-well; Muscarinic acetylcholine receptor M1 (Homo sapiens), P11229; CHO-K1 hM1, ACh EC80 antagonist; inhibition, % at 3 µM; 360,000 compounds, 1.3% hits; AID 588852, 2011;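 active means percent inhibition above its own plate's cutoff, namely the mean of that plate's compound wells plus 3 SD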;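 further: peak over basal fluorescence ratio during 140 s after agonist addition; 0% = ACh EC80 plus DMSO and 100% = DMSO alone without agonist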
CHRM1 agonist = human M1 muscarinic receptor agonists, primary screen, Fluo-8 calcium fluorescence, CHO-K1 cells, HTS; activation, % at 3 µM; 360,000 compounds, 0.33% hits; CHO-K1 hM1, agonist mode; 0% DMSO, 100% acetylcholine EC100; Muscarinic acetylcholine receptor M1 (Homo sapiens), P11229;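 active means activation above the run's mean compound activation plus 3 SD, cut at about 16% in these data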;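 further: peak over basal fluorescence ratio within a 140 s kinetic read after compound addition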
Active calls of the source: *; . = no result given.

SMILES | M1 PAM | M1 PAM parental | M1 ag parental | CHO-K1 Ca antag | M1 antag | CHRM1 agonist
CC(C)(C)N(Cc1cc2ccccc2[nH]c1=O)C(=O)c1cccc([N+](=O)[O-])c1 | -21.1 | -18.1 | -0.1 | 7.8 | 57.2* | -4.6
Cc1cccc(C)c1NC(=O)c1cc(S(=O)(=O)N2CCc3ccccc32)cn1C | -3.7 | 0.1 | 0.8 | 1.6 | -1.4 | -4.6
COc1ccc(OCC(O)Cn2c(Nc3cccc(C)c3)nc3c2c(=O)n(C)c(=O)n3C)cc1 (stereo not given) | 4.0 | 16.5 | 0.4 | -9.3 | -5.2 | -6.9
CC(C)NC(=O)N(C)C[C@@H]1OCc2cnnn2CCCC(=O)N([C@H](C)CO)C[C@@H]1C | 1.0 | 12.9 | -0.2 | -0.1 | 0.1 | -0.1
O=C(Nc1ccc(N2CCCC2)cc1)c1cc(Br)ccc1Cl | -28.4 | -9.8 | -0.2 | 1.6 | 52.6* | -8.5
CCN(c1ccccc1)S(=O)(=O)c1cccc(C(=O)OCC(=O)c2c(N)n(C)c(=O)n(C)c2=O)c1 | -17.3 | 4.6 | 6.8 | -20.1 | 29.9 | -4.4
Cn1cc(S(=O)(=O)N2CCc3ccccc32)cc1C(=O)NC(C)(C)C | -15.4 | -12.9 | 5.5 | 26.0* | 31.6* | 4.1
O=S(=O)(c1ccc(Cl)cc1)N1CCN(C2CCN(Cc3ccccc3)CC2)CC1 | -17.8 | -6.0 | 0.2 | 9.2 | 36.8* | -4.3
C/C(=N\OCc1ccc(C#N)cc1)c1ccc(S(=O)(=O)N(C)C)cc1 | -18.2 | -7.1 | 15.4* | 9.2 | 28.1 | -3.4
O=C(NC1CCCC1)c1cc(-c2ccc(Cl)cc2)on1 | -13.0 | -12.2 | 1.1 | 0.5 | 25.9* | -4.3
Cc1ccc(CONC(=O)c2ccc(C)cc2)cc1 | 13.8 | 0.4 | -0.4 | 7.8 | -9.3 | -2.1
Cc1ccc2[nH]c3c(N4CCc5ccccc5C4)ncnc3c2c1 | -14.5 | -4.3 | 9.9 | 34.8* | 30.0* | 4.5
O=C(Nc1nnc(SCc2ccccc2)s1)C1=COCCO1 | -9.7 | -16.6 | 1.9 | -0.8 | 8.9 | -7.5
C=Cc1ccc(Cn2c(C)c(C(=O)NCc3ccc(C#N)cc3)sc2=O)cc1 | -16.8 | 33.8 | 7.7 | -7.6 | 9.9 | -5.6
COc1cccc(N/C(N)=N/c2nc(C(F)(F)F)cc(=O)[nH]2)c1 | 1.0 | 18.0 | 17.9* | 7.8 | 3.6 | -6.7
Cc1nn(C)c(C(=O)N/N=C/c2ccncc2)c1Cl | 7.7 | 8.0 | 0.4 | -0.3 | -14.4 | -2.7
COc1ccccc1CNC(=O)COC(=O)c1cnc(C)cn1 | 10.0 | 29.5 | 0.6 | -13.0 | -15.7 | 0.2
NS(=O)(=O)c1ccc(NC(=O)COc2ccc(Cl)cc2)cc1 | -1.1 | 7.9 | 1.2 | -12.3 | 0.8 | -1.7
CN(C)CCOc1cc(Cl)cc(Cl)c1 | -8.8 | 10.0 | 0.4 | 1.0 | -5.4 | -10.4
COc1ccc(NC(=O)Nc2cccc(C(F)(F)F)c2)cn1 | -3.0 | -4.3 | 9.4 | 26.3* | 12.9 | -0.8
CC(=O)Nc1cccc(-n2nnc(SCC(=O)Nc3ccc(F)c(Cl)c3)n2)c1 | 0.8 | -1.5 | 22.0* | 15.3 | -3.8 | 0.3
O=C(O)c1cccc([N+](=O)[O-])c1C(=O)Nc1cccc2ccccc12 | -1.3 | -22.7 | -0.9 | 23.7* | 3.7 | -1.6
O=C(COc1ncnc2ccccc12)N1CCN(S(=O)(=O)c2ccc(Cl)cc2)CC1 | 6.4 | 0.4 | -0.3 | 62.9* | 5.9 | -3.1
Cc1ccc(/C=C(\NC(=O)c2ccccc2)C(=O)NCCN2CCOCC2)o1 | 2.4 | -13.4 | -0.7 | 24.4* | -11.7 | -3.0
N#CCCN1CCN(CCC#N)c2ccccc21 | 0.3 | -0.7 | 0.4 | -4.4 | 2.4 | -0.5
SMILES | M1 PAM | M1 PAM parental | M1 ag parental | CHO-K1 Ca antag | M1 antag | CHRM1 agonist
CCc1nc2ccc(C(=O)Nc3cc(-c4ccccc4)ccc3OC)cn2c1N(C)CCC(C)C | 8.5 | 10.7 | 36.8* | -12.9 | -20.1 | -2.0
COc1ccc(CCNC(=O)c2ccc3c(c2)S(=O)(=O)N=C2CCCCCN23)cc1 | 1.3 | -3.1 | 0.1 | -3.8 | -3.6 | -4.3
CN1CCN(c2ccc(Cl)cc2NC(=O)CN2C(=O)NC(C)(c3ccccc3)C2=O)CC1 (stereo not given) | 5.2 | 23.7 | 0.6 | 1.6 | -6.9 | -4.0
COc1ccccc1C(=O)NC(=O)COC(=O)CN1C(=O)NC2(CCCCC2C)C1=O (stereo not given) | 2.9 | -13.1 | 0.2 | 16.8 | -9.8 | -2.5
Cc1ccc(NC(=O)CNc2cccc(S(=O)(=O)N3CCCCC3)c2)cc1F | -2.9 | -15.3 | 12.3 | 21.4 | 5.5 | 0.4
O=C(CN1CCN(Cc2ccccc2Cl)CC1)N/N=C/C=C/c1ccccc1[N+](=O)[O-] | -8.7 | -12.5 | 1.0 | 27.3* | 15.6 | -7.1
O=[N+]([O-])C(/C=C(\Cl)[N+](=O)[O-])=C1N(Cc2ccc(Cl)nc2)CCN1Cc1ccc(Cl)nc1 | 8.0 | 0.8 | -0.3 | -7.7 | -4.9 | -10.4
CCN1CCN(Cc2ccc(NC(=O)CC3Oc4ccc(C)cc4NC3=O)cc2)CC1 (stereo not given) | -32.7 | 0.9 | -0.2 | 5.9 | 40.4* | -13.9
CCCOc1ccc(C(=O)NNC(=S)NC(=O)c2ccccc2[N+](=O)[O-])cc1 | 5.0 | 7.2 | 15.4* | 3.4 | 7.7 | 13.4
COC(=O)c1ccccc1NC(=O)C1CCN(c2ncnc3c2nc2n3CCCCC2)CC1 | 14.2 | -5.5 | -0.4 | -3.2 | -9.3 | -1.6
CN1CCN(c2ccc(NC(=S)NC(=O)c3cccc4c(Cl)cccc34)cc2)CC1 | -30.2 | -17.9 | 0.2 | 7.2 | 37.2* | -13.2
CC(=O)NN1C(=O)/C(=C/c2ccc(Br)o2)SC1=S | 21.1* | 9.4 | 0.7 | -8.8 | -3.2 | -2.5
COc1cc(C)ccc1OCc1cc(C(=O)N2C[C@H]3CC[C@H]2C3)no1 | 3.6 | 16.8 | 1.4 | -15.9 | -6.6 | -3.1
O=C(/C(=C\c1ccccc1)c1nc2ccccc2[nH]1)c1ccc(Cl)cc1 | -14.9 | 19.5 | 1.0 | -15.6 | 1.3 | -6.9
O=C(Nc1nc(-c2ccc(F)c(F)c2)cs1)c1cc([N+](=O)[O-])ccc1N1CCOCC1 | 6.0 | 11.8 | 2.2 | -14.2 | -4.0 | -3.2
Cc1ccc(NS(=O)(=O)c2ccc(-n3cccn3)cc2)nc1 | 4.5 | 11.9 | 1.6 | 31.1* | -6.5 | -3.8
Cc1cc(SCC(=O)OCC(=O)N(C)C2CCS(=O)(=O)C2)c(C)cc1Br (stereo not given) | -2.1 | -20.5 | 15.8* | 1.8 | 2.9 | -2.1
Cc1ccc(C)c(SCC(=O)NCC(c2ccco2)N2CCCCC2)c1 (stereo not given) | -3.6 | 20.9 | 0.6 | -6.1 | 0.3 | -7.3
O=C(c1ccco1)N1CCN(C(=S)NCc2ccc(F)cc2)CC1 | 1.8 | -2.0 | 2.1 | -3.0 | 0.4 | 8.2
Cc1ccccc1C(=O)NC(=S)Nc1ccc2[nH]c(=O)[nH]c2c1 | -0.8 | 21.3 | -0.2 | -10.1 | -0.1 | -2.4
